The sample as a whole holds a higher share of hits than the screen did.
HT1080-NT tox: kills 2HG-producing HT-1080-NT fibrosarcoma cells; Potency, µM (highest dose often 46.1 µM), usual class: cytotoxic; hit rate 1.6% among 360,000; HT-1080-NT fibrosarcoma viability, CellTiter-Glo ATP luminescence, 48 h;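 note: NT is the 2HG producing partner of a matched IDH1 knockdown line; nearly all actives have a fitted effect of over 55% in size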
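HT-1080-NT fibrosarcoma cells (2HG-overproducing), 750 cells/well in RPMI with 5% FBS, dosed after 2 h and incubated 48 h at 37C. CellTiter-Glo luminescence normalized to DMSO and no-cell wells; concentration-response curves fitted and classed.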
IL1B secr inh: blocks inflammasome-driven IL-1 beta release; AID 743279; hit rate 4.7% among 360,000; activity change, % at 57.5 µM; THP-1 LPS/ATP IL-1B secretion, AlphaLISA, 16 h; active compounds read low; in the data active = activity change below about -50%; inconclusive = mostly about -30% to -49%
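THP-1 cells pretreated 1 hr with compounds (up to 57.5 uM final), then stimulated with LPS (250 ng/mL final) plus ATP (1.25 mM final); secreted IL-1B measured by AlphaLISA after 16 hr, decreased signal indicating inhibition.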
HT1080 IDH1KD tx: toxicity to HT-1080 IDH1 knockdown cells (counter line); HT-1080 IDH1 knockdown viability, ATP luminescence, 48 h; hit rate 2% among 360,000; Potency, µM (doses to about 46.1 µM), usual class: cytotoxic
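After a 2 h attachment period, IDH1KD HT-1080 cells took pin-transferred compound for 48 h at 37 °C; ATP-based luminescence after 10 min room-temperature reagent incubation reported viability.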
DT40 TDP1 CPT: DT40-hTDP1 cell growth loss with CPT. chicken DT40 Tdp1-/-;hTDP1 cells + 20 nM CPT, ATP luminescence, 48 h. AID 686979. hit rate 12% among 420,000. Potency, µM (series often up to 46.2 µM), hits mostly inhibitors; note: nearly all actives have a fitted effect of over 55% in size
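Chicken DT40 Tdp1-/- cells complemented with human TDP1, 400 cells/well, exposed to compounds plus 20 nM camptothecin for at least 48 h at 37 C; viability read as ATP content by CellTiter-Glo luminescence.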
12-LOX inh: ALOX12 (human) lipoxygenase inhibition; purified 12hLO, xylenol orange hydroperoxide absorbance; Potency, µM (highest dose often 108 µM), hits mostly inhibitors; hit rate 1.1% among 580,000
Target sequence (P18054 whole entry, looked up): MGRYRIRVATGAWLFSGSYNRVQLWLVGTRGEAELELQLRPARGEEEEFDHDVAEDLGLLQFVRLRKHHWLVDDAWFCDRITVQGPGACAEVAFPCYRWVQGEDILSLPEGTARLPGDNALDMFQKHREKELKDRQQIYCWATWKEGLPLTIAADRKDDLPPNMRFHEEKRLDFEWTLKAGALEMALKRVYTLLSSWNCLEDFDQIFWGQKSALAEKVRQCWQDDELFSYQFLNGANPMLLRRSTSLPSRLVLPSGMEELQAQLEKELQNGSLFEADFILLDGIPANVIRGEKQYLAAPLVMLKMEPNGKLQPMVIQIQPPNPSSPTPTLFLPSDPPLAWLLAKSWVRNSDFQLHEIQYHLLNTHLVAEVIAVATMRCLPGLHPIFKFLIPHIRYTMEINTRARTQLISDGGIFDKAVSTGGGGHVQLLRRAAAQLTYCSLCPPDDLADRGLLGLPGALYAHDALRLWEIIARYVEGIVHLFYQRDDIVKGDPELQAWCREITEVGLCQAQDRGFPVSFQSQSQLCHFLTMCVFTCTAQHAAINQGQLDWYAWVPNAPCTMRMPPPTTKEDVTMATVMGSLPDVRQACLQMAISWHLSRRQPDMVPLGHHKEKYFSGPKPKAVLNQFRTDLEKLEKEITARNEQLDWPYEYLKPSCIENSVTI
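Purified human 12hLO at 150 nM in 25 mM Hepes, 0.01% Triton X-100, pH 7.0, preincubated 15 min at room temperature with compound. Reaction started with 40 uM arachidonic acid, 30 min at room temperature. Hydroperoxide measured by Fe-xylenol orange, 573/405 nm absorbance ratio.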
DT40 TDP1 no CPT: qHTS for Inhibitors of human tyrosyl-DNA phosphodiesterase 1 (TDP1): qHTS in cells in absence of CPT. hit rate 15% among 420,000. DT40 Tdp1-/- hTDP1 cells, no CPT, ATP luminescence, 48 h. AID 686978, 2013. Potency, µM (highest dose often 46.2 µM), most hits filed as inhibitors; note: nearly all actives have a fitted effect of over 55% in size
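Growth of hTDP1-complemented DT40 Tdp1-knockout cells is measured by ATP luminescence after at least 48 hr compound exposure at 37 °C, with DMSO substituting for the 20 nM CPT used in the parallel screen.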
A number is an active result; [ ] = dose if it differs, or a comment. Unless noted, calls come from the whole dose curve; as a rule, active = well fitted curve in the direction sought with a large enough effect; inconclusive = small, poorly fitted or top-dose-only effect, or another doubt; inactive = no such curve, though single readings can be large; an effect the other way counts as inactive or inconclusive.

Screening CCOC(=O)C1=C[C@@H](c2ccccc2)N(S(=O)(=O)c2ccc(C)cc2)[C@H]1c1cccc(Cl)c1 returned HT1080-NT tox inactive, IL1B secr inh inactive, HT1080 IDH1KD tx inactive, DT40 TDP1 CPT inconclusive, 12-LOX inh inactive and DT40 TDP1 no CPT 23µM.
`O=C(CCl)Nc1cc2[nH]c(=O)[nH]c2cc1Br` gave HT1080-NT tox 10µM, IL1B secr inh -101, HT1080 IDH1KD tx 6.5µM, DT40 TDP1 CPT 2.1µM, 12-LOX inh inactive and DT40 TDP1 no CPT 1.8µM.
For O=c1oc2c(-c3cccc(F)c3)cc(O)cc2s1 the results were HT1080-NT tox inactive, IL1B secr inh inactive, HT1080 IDH1KD tx inactive, DT40 TDP1 CPT inconclusive, 12-LOX inh 35.5µM and DT40 TDP1 no CPT inconclusive.
O=C(c1ccc(Cl)c(S(=O)(=O)N2CCc3ccccc3C2)c1)N1CCN(c2ccccc2)CC1 was read as HT1080-NT tox inactive, IL1B secr inh inactive, HT1080 IDH1KD tx inactive, DT40 TDP1 CPT 3.66µM, 12-LOX inh inactive and DT40 TDP1 no CPT inconclusive.
`COC(=O)Cn1c(C)c(/C=C/c2cc[n+](C)cc2)c2ccccc21` gave HT1080-NT tox inactive, IL1B secr inh inactive, HT1080 IDH1KD tx inactive, DT40 TDP1 CPT inconclusive, 12-LOX inh 45µM and DT40 TDP1 no CPT 16µM.
For COc1ccc(CN(C)C[C@H]2OCCCC[C@@H](C)Oc3ccc(NC(=O)c4ccccc4)cc3C(=O)N([C@H](C)CO)C[C@@H]2C)cc1 the results were HT1080-NT tox inactive, IL1B secr inh inactive, HT1080 IDH1KD tx inactive, DT40 TDP1 CPT inconclusive, 12-LOX inh inactive and DT40 TDP1 no CPT inconclusive.
COC(=O)Cc1ccc(NC(=S)Nc2cccc(C)n2)cc1 was read as HT1080-NT tox inactive, IL1B secr inh inactive, HT1080 IDH1KD tx inactive, DT40 TDP1 CPT inconclusive, 12-LOX inh inconclusive and DT40 TDP1 no CPT 18µM.
`COc1cc2nc(N(C)C)nc(N)c2cc1OC` gave HT1080-NT tox inactive, IL1B secr inh inactive, HT1080 IDH1KD tx inconclusive, DT40 TDP1 CPT inconclusive, 12-LOX inh inconclusive and DT40 TDP1 no CPT 26µM.
COc1ccc(-c2csc3ncnc(Nc4ccc(OC)cc4OC)c23)cc1 was read as DT40 TDP1 CPT 4.11µM, 12-LOX inh inactive and DT40 TDP1 no CPT inconclusive.
Screening CN(C)c1ccc(SC#N)cc1 returned HT1080-NT tox inactive, IL1B secr inh -99, HT1080 IDH1KD tx inactive, DT40 TDP1 CPT inactive, 12-LOX inh inactive and DT40 TDP1 no CPT inactive.
For CCc1nc2c(c(-c3ccc(Cl)cc3)n1)CN(Cc1cccc(OC)c1)CC2 the results were 12-LOX inh inactive.
For COc1ccc(N2CC(C(=O)NCc3cccc(OC)c3)NC2=O)cc1 (stereo not given) the results were 12-LOX inh inactive.
Screening COc1ccc2cc(C(=O)C3CCCN(C(=O)c4csnn4)C3)ccc2c1 (stereo not given) returned HT1080-NT tox inactive, IL1B secr inh inactive, HT1080 IDH1KD tx inactive, DT40 TDP1 CPT inactive, 12-LOX inh inactive and DT40 TDP1 no CPT inconclusive.
For O=C(Nc1ccccc1F)c1ccc2c(c1)CCN2S(=O)(=O)c1ccccc1 the results were HT1080-NT tox inactive, IL1B secr inh -69, HT1080 IDH1KD tx inactive, DT40 TDP1 CPT inconclusive, 12-LOX inh inactive and DT40 TDP1 no CPT inactive.
Cc1ccc(C)c(N2N=C(C(=O)Nc3ccccc3N3CCOCC3)CCC2=O)c1 was read as HT1080-NT tox inactive, IL1B secr inh inactive, HT1080 IDH1KD tx inactive, DT40 TDP1 CPT inconclusive, 12-LOX inh inactive and DT40 TDP1 no CPT inconclusive.
For CC(C)NC(=O)NCC1(COc2ccccc2)C[C@@H](O)[C@@H](O)C1 (stereo not given in full) the results were 12-LOX inh inactive.
For Cc1cc(C)nc(-n2nc(C)c(Br)c2Nc2ccc(Br)cc2)n1 the results were HT1080-NT tox inactive, IL1B secr inh inconclusive, HT1080 IDH1KD tx inactive, DT40 TDP1 CPT inconclusive, 12-LOX inh inactive and DT40 TDP1 no CPT inconclusive.
`COc1ccc(C)cc1NC1=C(Cl)C(=O)N(C2CCCCC2)C1=O` gave HT1080-NT tox inactive, IL1B secr inh inactive, HT1080 IDH1KD tx inactive, DT40 TDP1 CPT inconclusive, 12-LOX inh inactive and DT40 TDP1 no CPT 12µM.
O=C(c1ccccc1)N1c2ncnn2C2(CCCCC2)[C@@H]2CCCC[C@@H]21 was read as DT40 TDP1 CPT inconclusive, 12-LOX inh inactive and DT40 TDP1 no CPT inconclusive.
`COc1ccccc1CN1CCCC2(CCN(C(=O)c3ccncc3)CC2)C1` gave DT40 TDP1 CPT inactive, 12-LOX inh inactive and DT40 TDP1 no CPT inactive.
For O=C(CC(SCc1ccco1)c1ccc(O)cc1)c1cccs1 (stereo not given) the results were HT1080-NT tox inactive, IL1B secr inh -52, HT1080 IDH1KD tx inactive, DT40 TDP1 CPT inconclusive, 12-LOX inh inactive and DT40 TDP1 no CPT 23µM.
For COc1cc(OC)c(CN2CCC(Cc3ccccc3)CC2)cc1Br the results were HT1080-NT tox inactive, IL1B secr inh -58, HT1080 IDH1KD tx inactive, DT40 TDP1 CPT inconclusive, 12-LOX inh 1µM and DT40 TDP1 no CPT inconclusive.
Screening Cc1cc(C)cc(Cn2c3ccc(NC(=S)NC4CCCCC4)cc3c(=O)n2C)c1 returned HT1080-NT tox inactive, IL1B secr inh inactive, HT1080 IDH1KD tx inactive, DT40 TDP1 CPT 23µM, 12-LOX inh inactive and DT40 TDP1 no CPT inconclusive.
